# Measurements: publication PMC4336329 (PLoS ONE, 2015)
# The whole screen tested about 310,000 compounds, of which about 14,000 (4.5%) showed an effect of 50% or more. The effect is printed as a negative number. Shown is part of a subset that was picked to be rich in strong results.
# Biological target: human ether-à-go-go-related gene (hERG) potassium channel (human, UniProt Q12809)
# Experiment: primary screen, population patch clamp on CHO cells stably expressing hERG; higher = less effect of the substance
# 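Also: peak tail current of the secondary pulse compared with the same well before compound.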
# human ether-à-go-go-related gene (hERG) potassium channel, sequence (Q12809 whole entry, looked up): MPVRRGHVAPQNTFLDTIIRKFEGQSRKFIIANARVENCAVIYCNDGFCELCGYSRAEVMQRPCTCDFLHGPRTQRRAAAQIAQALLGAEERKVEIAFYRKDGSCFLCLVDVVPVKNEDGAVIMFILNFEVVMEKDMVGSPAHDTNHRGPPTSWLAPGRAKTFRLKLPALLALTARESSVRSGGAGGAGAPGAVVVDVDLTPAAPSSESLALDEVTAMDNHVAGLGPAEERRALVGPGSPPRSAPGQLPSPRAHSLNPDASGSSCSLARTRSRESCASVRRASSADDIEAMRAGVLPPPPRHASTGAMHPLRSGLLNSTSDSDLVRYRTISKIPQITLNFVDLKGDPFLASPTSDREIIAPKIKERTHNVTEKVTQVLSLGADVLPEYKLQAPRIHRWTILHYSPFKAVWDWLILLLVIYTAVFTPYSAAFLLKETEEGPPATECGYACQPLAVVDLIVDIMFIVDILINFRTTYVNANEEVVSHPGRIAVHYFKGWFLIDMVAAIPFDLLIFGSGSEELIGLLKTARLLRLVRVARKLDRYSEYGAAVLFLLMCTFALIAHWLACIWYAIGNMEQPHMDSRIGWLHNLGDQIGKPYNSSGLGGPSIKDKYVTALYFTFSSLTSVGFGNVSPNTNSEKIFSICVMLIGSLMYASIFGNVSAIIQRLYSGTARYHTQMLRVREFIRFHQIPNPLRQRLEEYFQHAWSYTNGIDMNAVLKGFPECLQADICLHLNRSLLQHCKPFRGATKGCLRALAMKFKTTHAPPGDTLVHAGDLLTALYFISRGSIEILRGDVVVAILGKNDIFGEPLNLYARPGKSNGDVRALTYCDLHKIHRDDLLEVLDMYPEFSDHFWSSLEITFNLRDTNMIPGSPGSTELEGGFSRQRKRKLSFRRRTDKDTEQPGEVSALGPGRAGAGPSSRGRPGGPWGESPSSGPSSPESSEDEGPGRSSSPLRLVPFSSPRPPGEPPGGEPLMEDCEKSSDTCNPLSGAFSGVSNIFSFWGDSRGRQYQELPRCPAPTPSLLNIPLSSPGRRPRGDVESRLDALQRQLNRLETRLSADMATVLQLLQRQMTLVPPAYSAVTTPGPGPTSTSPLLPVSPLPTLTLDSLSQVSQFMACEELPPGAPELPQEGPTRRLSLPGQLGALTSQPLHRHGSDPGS
row,Structure (SMILES),"hERG current change (%, negative = inhibition) at 10uM"
1,CNC(=O)c1c(NC(=O)c2ccc(S(=O)(=O)N3CC(C)OC(C)C3)cc2)sc2c1CCN(C(C)C)C2 (centres unmarked),-26.9%
2,CN1CCN(c2nc(-c3ccncc3)nc3ccccc23)CC1,-67.4%
3,Cc1ccc(OCC(O)CNCc2ccc(F)cc2)cc1 (centres unmarked),-40.5%
4,O=C(O)CCC1(c2ccccc2)NC(=O)NC1=O (centres unmarked),2.53%
5,COc1ccc(/C=N/NC(=O)c2cccc([N+](=O)[O-])c2)cc1OS(=O)(=O)c1ccc(C)cc1,-16.1%
6,CN(CCNC(=O)c1cc2c(-c3ccccc3F)nn(C)c2s1)C1CCCCC1,-50.8%
7,Cc1ccc(S(=O)(=O)N(CC(O)CN2CCCCC2)c2cccc([N+](=O)[O-])c2)cc1 (centres unmarked),-78.8%
8,CC(=O)Nc1c2c(nn1-c1cccc(Cl)c1)CS(=O)C2 (centres unmarked),-1.6%
9,OC1(c2ccccc2F)CCN(Cc2nnnn2Cc2ccc(F)cc2)CC1,8.52%
10,Cc1cc(-c2nn(-c3ccccc3F)cc2CNCCc2cnccn2)c(C)s1,-52.3%
11,O=C(CCS(=O)(=O)Cc1ccccc1)N1CCc2ccccc2C1,-0.206%
12,CC(=O)Nc1ccc2c(c1)OCCOCCOc1cc(NC(C)=O)ccc1OCCO2,-4.52%
13,CCn1cc(CNC(=O)C2CCC(=O)N(Cc3ccccc3F)C2)cn1 (centres unmarked),8.25%
14,CC(C)(C)n1nc2c(c1NC(=O)COc1ccc(Cl)cc1)CS(=O)(=O)C2,-46.5%
15,CCCCOc1ccc(/C(O)=C2/C(=O)C(=O)N(CCCOC)C2c2ccncc2)cc1 (centres unmarked),18.2%
16,CN(Cc1cnccn1)Cc1nc(Cc2ccccc2F)no1,-0.154%
17,COc1ccc(CNCCC(c2ccc(F)cc2)c2ccc(OC(C)C)cc2)cc1OC (centres unmarked),-73%
18,CCN(c1cccc(C)c1)S(=O)(=O)c1ccc2c(c1)NC(=O)CS2,-7.28%
19,Cc1ccc(Cn2c(SCCN3CCOCC3)nc3c2c(=O)n(C)c(=O)n3C)cc1,-28%
20,Cc1nccn1CC(=O)N/N=C/c1cc(Br)cs1,6.58%
21,Cc1csc(NC(=O)c2ccc(C)s2)n1,6.99%
22,CCCNC(=O)CN(Cc1ccccc1F)S(=O)(=O)c1ccc(C)cc1,-6.17%
23,CN(C)S(=O)(=O)N1CCN(c2ccc(Cl)cc2)CC1,-14.4%
